PubChem BioAssay (NCI)
Compounds without any hit were thinned out: in the full panel of roughly 83,000, 20% have a hit.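 Percent growth is the endpoint: 0 to 100 indicates growth inhibition (40 means 60% inhibition), 0 means no net growth, and negative values indicate cell death.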 Unmarked numbers belong to inactive results. Calls of active or inactive are those of the source. Rule for the calls: active = growth percent below 10; inactive = the rest.

The compounds below were run on IGROV1 ovarian (assay: NCI-60 one-dose screen, 48 h (100 = growth as untreated, 0 = no growth, -100 = all killed)). Details: 10 µM unless noted.
O=S(=O)(NCCNc1nccc(-c2c(-c3ccc(F)c(O)c3)nc3occn23)n1)c1ccc(Cl)cc1 gave a growth of 87.4%.
Work on Nc1n[nH]c2cccc(C#Cc3cccc(NC(=O)c4cc(F)cc(C(F)(F)F)c4)c3)c12 yielded a growth of 25.5%.
Compound N#Cc1nc(-c2ccc(F)cc2)oc1S(=O)(=O)N1CCOCC1 has a growth of 78.3%.

What follows are compounds tested on OVCAR-3 ovarian in the same assay as above. Details: 10 µM unless noted.
For Cc1cc(S(=O)(=O)/N=C(\N)n2nc(C)c(C)c2C)c(SCc2ccccc2)cc1Cl, the growth was 81%.
CS(=O)(=O)Nc1cncc(-c2ccc3ncnc(Nc4cncc(Cl)c4)c3c2)c1 was tested, and the growth was 52.9%.
CC(C)(Sc1cc(C(C)(C)C)c(OC(=O)CCCC(=O)O)c(C(C)(C)C)c1)Sc1cc(C(C)(C)C)c(OC(=O)CCCC(=O)O)c(C(C)(C)C)c1 showed a growth of 21.1%.
COc1cc2c(c(OC)c1OC)CCC(c1cccc(NC(=O)c3ccc(Br)cc3)c1)O2 (stereo not drawn) gave a growth of 90.8%.
For COc1ccc(CNc2c3ccccc3nc3ccccc23)cc1, the growth was 48.1%.
With N#CSc1c[nH]c2cccc(/C=C/C(=O)/C=C(/C=C/c3cccc4[nH]cc(SC#N)c34)OB(F)F)c12 the growth was 2.33% (active).
For CC1=NC2=Nn3c(c4cnn(-c5ccccc5)c4n/c3=N\N)NN2C(c2ccccc2)=C1, the growth was 90.2%.
For COc1ccc(\C=N/N=C(N)/C(N)=N\N=C/c2ccc(OC)cc2)cc1, the growth was 108%.
NC(=O)c1cccc(-n2ccc3cc(NC(=O)c4ccc(N5CCOCC5)c(C(F)(F)F)c4)ccc32)n1 was tested, and the growth was 48.7%.
For COc1ccc(-c2nc3cc(C(=O)NCc4ccccc4)ccc3n2C2CCCCC2)cc1, the growth was 85.8%.
For CN(C)CC(C)(C)C(=O)/C=C/c1ccccc1, the growth was -18.5% [25 µM] (active).
In the case of C=CCn1c(SCC(=O)Nc2ccc(C(=O)/C=C/c3ccc(Cl)cc3)cc2)nnc1-c1ccc(Br)cc1, the growth is reported as 85.5%.
Cc1cn(-c2cc(NC(=O)c3cccc(C#Cc4cccc5[nH]nc(N)c45)c3)cc(C(F)(F)F)c2)cn1 gave a growth of 75.3%.
Oc1c(I)cc(I)cc1CNCCN(Cc1ccccn1)Cc1ccccn1 was tested, and the growth was -59.7% (active).
For C=CC[Se]C(=O)Cc1c(C)n(C(=O)c2ccc(Cl)cc2)c2ccc(OC)cc12, the growth was -40.6% (active).
In the case of CCC(=C(c1ccc(OCCN2CCCCC2)cc1)c1ccc(OCCN2CCCCC2)cc1)c1ccc(Cl)cc1, the growth is reported as -83.9% (active).
Cc1ccc(/C=C2\COc3ccc(O)cc3C2=O)cc1 showed a growth of 101%.
In the case of COc1cc2nc3cc([N+](=O)[O-])ccc3c(NCCNCC(C)O)c2cc1OC (stereo not drawn), the growth is reported as -35.9% (active).
In the case of O=C(NNC(=O)c1ccc(NC(=O)c2ccccn2)cc1)Nc1ccc([N+](=O)[O-])cc1, the growth is reported as 109%.
In the case of O=C(Nc1ccc(Oc2cccc(F)c2)c(Cl)c1)c1cccnc1, the growth is reported as 6.97% (active).
Work on CCCc1c(OC(=O)c2ccccc2)nc2[nH]c(=O)sc2c1C yielded a growth of 103%.
In the case of CCCCCN1C(=O)/C(=c2\sc3n(c2=O)C2C(NN=3)N(CC)C(=O)N2CC)c2ccccc21 (stereo not drawn), the growth is reported as -74.5% (active).
Work on CCOC(=O)c1cc(C)n(-c2ccc(C(=O)O)cc2)c1C yielded a growth of 115%.
O=C1NC(=O)C(Cc2ccc(OCc3ccc(-c4ccc(Cl)cc4Cl)cc3)cc2)S1 (stereo not drawn) was tested, and the growth was 65.7%.
CC/C=C\C[C@H](O)C/C=C1/C(=O)C=C[C@@H]1C/C=C\CCCC(=O)N(C)C was tested, and the growth was 8.73% (active).
For NC(=O)CSc1oc(-c2ccccc2)nc1S(=O)(=O)c1ccc(Br)cc1, the growth was 62.5%.
In the case of COc1cc(-c2nccc3[nH]c(-c4ccc5cc[nH]c5c4)nc23)cc(OC)c1OC, the growth is reported as 2.2% (active).
With Cc1nc2sc(C(=O)Nc3cccc(Br)c3)c(N)c2cc1C(O)c1ccccc1 (stereo not drawn) the growth was 8.16% (active).
For CC(C)c1ccc(Cc2cnc(NC(=O)c3cc(Br)cs3)s2)cc1, the growth was 15.6%.
Cc1ccc(-c2nc([P+](c3ccccc3)(c3ccccc3)c3ccccc3)c(S(=O)(=O)c3ccc(C)cc3)o2)cc1 was tested, and the growth was 0.238% (active).
With COC(CC(F)F)c1cn(S(=O)(=O)c2ccc(C)cc2)c2ccccc12 (stereo not drawn) the growth was 7.08% (active).
With Cc1ccc(C[P+](c2ccccc2)(c2ccccc2)c2ccccc2)cc1 the growth was 5.95% (active).
In the case of Cn1cc(-c2nonc2-c2cn(C)c3ccccc23)c2ccccc21, the growth is reported as 0.348% (active).
CC1=C2[C@@H](CC1)[C@]1(C)O[C@@](C(C)C)(C[C@H]1OC(=O)[C@H](C)O)[C@H]2OC(=O)/C=C/c1ccccc1 showed a growth of 91.1%.
In the case of Cc1c(-c2ccc(O)cc2)n(Cc2ccc(OCCN3CCCCCC3)cc2)c2ccc(O)cc12, the growth is reported as 85.1%.
CCOC(=O)C(=O)C(C(=O)OCC)c1ccccc1 (stereo not drawn) showed a growth of 120%.
CS(=O)(=O)c1ccc(-c2cnn3ccc(-c4cccc(S(=O)(=O)C5CC5)c4)nc23)cc1 gave a growth of 54.7%.
With O=S(=O)(NCCNc1nccc(-c2c(-c3ccc(F)c(O)c3)nc3occn23)n1)c1ccc(Cl)cc1 the growth was 104%.
Work on Nc1n[nH]c2cccc(C#Cc3cccc(NC(=O)c4cc(F)cc(C(F)(F)F)c4)c3)c12 yielded a growth of 80.7%.
For N#Cc1nc(-c2ccc(F)cc2)oc1S(=O)(=O)N1CCOCC1, the growth was -88.4% (active).
